Screening results: PubChem BioAssay, National Center for Advancing Translational Sciences (NCATS)
CtBP-E1A blk: qHTS Assay for Inhibitors of the CtBP/E1A Interaction | hit rate 0.49% among 340,000 | activity change, % (test concentration not listed) | AlphaScreen GST-E1A/His-CtBP binding, 1536-well; hits give low values | AID 651724, 2012; in the data active means activity change below about -65%; inconclusive means mostly about -30% to -63%; further: on the % scale 0 is the no-effect control and ±100 the full control effect
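Steps: dispense buffer (Tris pH 8.0, NaCl 300 mM, TCEP 1 mM, BSA, Tween 20); add 5X protein mix (GST-E1A, His-CtBP, 125 nM each); pin 23 nL compound; 2 h at 37 °C, dark; add 5X beads (50 ug/mL); 1 h; read.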
S2 tox: Viability Counterscreen for Primary qHTS for Inhibitors of ATXN expression. hit rate 0.49% among 400,000. Potency, µM (titrated, usually from 56.7 µM), usual class: cytotoxic. S2 cells (HEK-293 line with an ATXN2-luciferase reporter) viability, CellTiter-Fluor protease fluorescence, 24 h; further: potency means the concentration at half of the fitted maximal effect; nearly all actives have a fitted effect of over 40% in size
TGFb inhibitor: qHTS for Inhibitors of TGF-b. HepG2 CAGA-GFP TGF-b/SMAD3 reporter, GFP fluorescence, 18 h; TGF-beta stimulated, 500 pg/mL final. Potency, µM (doses to about 46.1 µM), for the others: at the top dose activity, negative = inhibition, most hits filed as inhibitors. hit rate 1.2% among 410,000; further: potency means the concentration at half of the fitted maximal effect; on the % scale 0 is the no-effect control and ±100 the full control effect; nearly all actives have a fitted effect of over 65% in size
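Inhibition of TGF-beta-driven CAGA-GFP reporter expression in HEPG2 cells is measured by cellular GFP fluorescence after 18 h stimulation with 500 pg/mL recombinant TGF-beta in 1% FBS medium at 37 degrees C.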
HepG2 viability: qHTS for Inhibitors of TGF-b: Cytotox Counterscreen | Potency, µM (highest dose often 46.1 µM), for the others: top-dose activity change, negative = cytotoxicity, actives largely listed as cytotoxic | hit rate 0.76% among 410,000 | AID 588856, 2011 | HepG2 CAGA-GFP viability, ATP luminescence, 18 h; further: potency means the concentration at half of the fitted maximal effect
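CellTiter-Glo luminescence gave cytotoxicity after 18 hours at 37 degrees C. The cells were HepG2 CAGA-GFP in 1% FBS DMEM, stimulated with 500 pg/mL TGF-beta after compound addition. %Activity was normalised to no-cell wells (complete cell-killing) and DMSO (no toxicity), and curves were fitted and classified.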
Six1-Eya2 inh: qHTS Assay for Inhibitors of the Six1/Eya2 Interaction; AlphaScreen GST-Six1/His-Eya2 binding, biochemical; hits give low values; activity change, % (test concentration not listed); hit rate 0.56% among 360,000; AID 651725, 2012; in the data active means activity change below about -65%; inconclusive means mostly about -30% to -63%; further: on the % scale 0 is the no-effect control and ±100 the full control effect
Target sequence (O00167 whole entry, looked up): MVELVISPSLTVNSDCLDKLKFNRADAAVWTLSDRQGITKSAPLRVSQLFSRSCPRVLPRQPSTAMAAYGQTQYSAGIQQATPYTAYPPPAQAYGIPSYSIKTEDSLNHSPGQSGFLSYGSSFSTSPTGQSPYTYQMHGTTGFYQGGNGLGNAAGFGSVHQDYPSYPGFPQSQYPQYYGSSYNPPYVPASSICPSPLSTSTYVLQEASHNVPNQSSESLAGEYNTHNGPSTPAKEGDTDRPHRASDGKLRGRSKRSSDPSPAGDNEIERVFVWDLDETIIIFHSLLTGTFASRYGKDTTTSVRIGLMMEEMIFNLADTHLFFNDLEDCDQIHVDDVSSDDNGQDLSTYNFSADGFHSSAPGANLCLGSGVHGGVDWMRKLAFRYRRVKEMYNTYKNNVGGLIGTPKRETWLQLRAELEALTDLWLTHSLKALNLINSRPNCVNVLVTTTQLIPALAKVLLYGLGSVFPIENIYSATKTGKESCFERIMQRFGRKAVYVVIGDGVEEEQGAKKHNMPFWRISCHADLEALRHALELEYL
Target sequence (Q15475 whole entry, looked up): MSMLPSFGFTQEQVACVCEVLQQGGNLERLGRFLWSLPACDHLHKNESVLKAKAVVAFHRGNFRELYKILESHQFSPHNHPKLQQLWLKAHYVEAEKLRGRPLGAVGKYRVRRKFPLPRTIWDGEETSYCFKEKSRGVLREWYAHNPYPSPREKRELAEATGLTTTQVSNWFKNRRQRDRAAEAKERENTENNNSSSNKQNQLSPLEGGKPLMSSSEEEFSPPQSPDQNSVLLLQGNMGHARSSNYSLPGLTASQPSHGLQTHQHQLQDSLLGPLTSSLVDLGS
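Homogeneous AlphaScreen proximity assay pairing GST-Six1 with His-tagged Eya2 (added as 5X mix: 250 nM and 500 nM) in 50 mM Tris pH 8.0, 300 mM NaCl, 1 mM TCEP. Glutathione donor and nickel acceptor beads; 1 h, 37 °C, dark.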
ATXN2 expr inh: Primary qHTS for Inhibitors of ATXN expression; Potency, µM (highest dose often 57 µM), for the others: at the highest dose activity change, negative = inhibition, actives largely listed as inhibitors; hit rate 0.72% among 360,000; HEK-293 ATXN2-luciferase reporter, luminescence, 24 h; further: potency means the concentration at half of the fitted maximal effect; on the % scale 0 is the no-effect control and ±100 the full control effect; nearly all actives have a fitted effect of over 55% in size
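ATXN2-luciferase reporter cells (luciferase flanked by upstream and downstream ATXN2 gene portions) were treated 24 h at 37 °C with compounds at up to 57 uM. SteadyGlo luminescence gave expression; GF-AFC fluorescence gave viability.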
The depositor's hits bear a star; i = inactive; ? = inconclusive; / = not tested or not shown; [ ] = another dose, or the depositor's remark. Rows were chosen to be rich in hits. Some 2.8% of all compounds tested hit in one or more screens of this group. Unless noted, the call rests on the fitted dose curve; in most records, active means well fitted curve in the direction sought with a large enough effect; inconclusive means small, poorly fitted or top-dose-only effect, or another doubt; inactive means no such curve, though single readings can be large; an effect the other way counts as inactive or inconclusive.

SMILES	CtBP-E1A blk	S2 tox	TGFb inhibitor	HepG2 viability	Six1-Eya2 inh	ATXN2 expr inh
C[n+]1ccc(C(c2c[nH]c3ccccc23)c2cc[n+](C)c3ccccc23)c2ccccc21	/	/	?	-76.6%	/	/
O=C(COC(=O)c1ccc2c(c1)OCCO2)NCCC1=CCCCC1	-0.6	i	9.6%	12.7%	-71.3*	16.6%
COc1cccc(/C=N/Nc2snc(SC)c2C#N)c1O	-75.7*	i	10µM*	-47.1%	?	-13.4%
Cc1cc(C(=O)Nc2cccc(-c3nc(CNC(=O)c4sc(C)nc4C)c(C)o3)c2)c(C)o1	/	i	/	/	/	/
Cc1cccc(Oc2ccc(NC(=O)c3ccccc3C(=O)O)cc2)c1C	-7.6	i	2.8%	-11.3%	-6.0	4.3%
Cc1ccc(-n2nc(C(=O)N3CCN(c4cccc(C(F)(F)F)c4)CC3)c3c4ccccc4n(C)c3c2=O)cc1	/	i	-2.9%	1.2%	/	-4.2%
Cn1nnnc1Sc1ncnc2scc(-c3ccc(C(F)(F)F)cc3)c12	/	11.2µM*	?	-111.7%	/	3.98µM*
O=C(NNC(=O)c1cc(S(=O)(=O)N2CCOCC2)c(Cl)cc1Cl)c1ccccc1F	-87.0*	i	12.2%	-0.7%	-65.7*	-3.9%
CS(=O)(=O)c1ccc(C(=O)OCC(=O)Nc2cc(C(F)(F)F)ccc2Cl)cc1[N+](=O)[O-]	/	/	8.91µM*	-90.0%	/	/
Oc1ccc(C=Cc2cc(O)cc(O)c2)cc1	/	/	/	/	/	59.2%
CC=C(C)C(=O)O[C@H]1C(C)=C[C@]23C(=O)[C@@H](C=C(CO)[C@@H](O)[C@]12O)[C@H]1[C@@H](C[C@H]3C)C1(C)C	/	/	/	/	/	-14.6%
Oc1[nH]c2ccc(Br)cc2c1N=NC(=S)N1CCOCC1	?	?	?	-30.3%	-78.1*	0.708µM*
CCCCCCCCCC[n+]1cccc2c3ccccc3ccc21	-2.4	?	12.6µM*	11.2µM*	-4.1	0.67µM*
COc1cc(NS(=O)(=O)c2ccc(C)cc2)c2ncccc2c1	-78.8*	?	?	-26.2%	-71.7*	4.47µM*
O=C(NCc1nnc2n1CCN(Cc1cc3c(cc1Cl)OCO3)CC2)C1CCOC1 (configuration not stated)	/	i	/	/	/	/
OCCCCNCc1ccc(OCc2ccccc2Cl)cc1	5.0	i	-0.3%	-33.7%	1.9	-6.2%
CCNCCC(CCC(C)C)c1ccc2c(c1)OCO2 (configuration not stated)	1.8	i	-1.6%	-23.4%	-0.6	-19.4%
COc1ccc(C(=O)NNC(=O)c2ccc3ccccc3n2)cc1	-14.0	/	?	-12.5%	-3.9	20µM*
Cn1nnnc1Sc1ncnc2scc(-c3cccc(F)c3)c12	/	?	10µM*	-109.9%	/	?
CCN(Cc1ccccc1)S(=O)(=O)c1ccc(C(=O)N(CCCN(C)C)c2nc3cc(OC)ccc3s2)cc1	?	?	?	22.4µM*	?	?
Cc1ccc(-c2nc3cccnc3o2)cc1NC(=O)COc1ccc(Cl)cc1C	-1.3	28.2µM*	3.9%	16.8%	0.3	31.6µM*
Cc1ccc(NC(=O)c2ccc([N+](=O)[O-])o2)c(C)c1	-11.9	i	12.6µM*	-79.9%	5.2	-7.3%
COCCc1ccc(OCC2CO2)cc1 (configuration not stated)	/	i	/	/	/	6.8%
O=C(CSc1cccc2cccnc12)N/N=C/c1ccc(O)cc1	-8.8	i	-12.4%	-46.1%	?	/
COc1ccc(C2c3[nH]c4ccccc4c3CCN2C(=O)CCC2CCCC2)cc1 (configuration not stated)	/	/	?	-21.2%	/	/
SMILES	CtBP-E1A blk	S2 tox	TGFb inhibitor	HepG2 viability	Six1-Eya2 inh	ATXN2 expr inh
Cc1oc2c(O)c(O)ccc2c(=O)c1-c1cnn(-c2ccccc2)c1	?	i	-9.6%	-16.6%	?	3.4%
CC(Oc1ccc(F)cc1)C(=O)Nc1nc(-c2ccccn2)cs1 (configuration not stated)	-79.2*	?	?	10.0%	-28.2	7.94µM*
COc1ccc(OC)c2c(C)ccnc12	/	/	7.94µM*	12.6µM*	/	/
NC1=N[C@H]2[C@H](CS[C@H]2CCCCC(=O)O)N1	/	/	/	/	/	11.6%[25.6 µM]
CCC[C@@H]1C[C@@]1(CCC)[C@@H](NP(=O)(c1ccccc1)c1ccccc1)c1ccc(C(=O)OC)cc1	/	?	11.2µM*	14.1µM*	-6.0	?
O=S(=O)(/C=C/c1ccccc1)N1CCC(n2c(C3CCCO3)nc3cccnc32)CC1 (configuration not stated)	/	i	/	/	/	/
Cc1cccc(C)c1OCC(=O)N[C@@H](Cc1ccccc1)[C@@H](O)C[C@H](Cc1ccccc1)NC(=O)[C@H](C(C)C)N1CCCNC1=O	/	31.6µM*	12.6µM*	-8.2%	/	?
Nc1nnnn1/N=C/c1cc(Br)ccc1O	-93.8*	i	-7.0%	1.1%	-92.3*	-12.7%
O=C(CNC(=O)C1COc2ccccc2O1)N/N=C\c1cccc(O)c1 (configuration not stated)	0.6	i	-7.9%	-13.4%	4.9	0.0%
CC1CCC(C(C)C)C(OC(=O)COC(=O)c2cccn2C)C1 (configuration not stated)	-1.5	i	-1.1%	-78.5%	-4.5	0.8%
CC1(C(=O)Nc2cccc3cccnc23)CCN1Cc1csc2ccccc12 (configuration not stated)	-11.0	20µM*	?	-47.8%	-12.7	0.0%
Cc1ncc2c(c1CNC(=O)c1ccc3c(c1)OCO3)CCN(C(=O)c1cccc(-n3cccn3)c1)C2	/	i	/	/	/	/
O=S(=O)(c1ccccc1F)N1CCN(Cc2cc3c(cc2O)OCO3)CC1	/	i	-27.2%	3.98µM*	-14.8	/
CCOc1ccccc1/C=N/Nc1ccnc(=O)[nH]1	-16.2	i	-13.7%	-25.2%	-6.4	-4.3%
C#CCN(C1CCCC1)S(=O)(=O)C=C	/	/	-19.5%	-65.3%	/	/
